# Data published in PubChem BioAssay AID602274 (Sanford-Burnham Center for Chemical Genomics, 2012).
# Hit rate of the full screen: of about 360,000 compounds, about 160 (0.044%) were called active. The sample holds actives, similar compounds and a random draw of the others, so the mix is not that of the screen. Unmarked numbers belong to inactive results. Rule as the data show it: active = survival enhancement above about 18%; inactive = the rest.
# Assay: enhancers of single-cell hiPSC survival, primary screen, ATPlite luminescence (AID 602274);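 also: cells exposed to compounds for 16 hours before the ATP read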
# Details: at 20 µM, stronger effect = higher value, 100% = ROCK inhibitor wells, 0% = DMSO
row,Compound,survival enhancement
1,NNC(=O)c1cnn(-c2ccccc2)c1C(F)(F)F,-0.5%
2,CCN1C[C@@H]2[C@@H]3C(=O)N(C)C(=O)[C@@H]3[C@](C)(C1=O)N2C(=O)c1ccccc1,-1.3%
3,COc1ccc(-n2nnnc2SCc2nc(N)nc(N3CCOCC3)n2)cc1,-2.1%
4,Cn1cc(CN2CCCC(CO)C2)c(-c2ccc(Oc3ccccc3)cc2)n1 (stereo unspecified),4.5%
5,Cc1ccc(C(=O)N/C(=C\c2ccco2)C(=O)NC2CCS(=O)(=O)C2)cc1 (stereo unspecified),-0.5%
6,O=C(CCCN1C(=O)c2ccccc2C1=O)Oc1ccc(Cl)cc1,3.7%
7,CCOC(=O)c1c(C)[nH]c(C(=O)NCCN2CCOCC2)c1C,-0.1%
8,CN(Cc1ccc(F)cc1)C(=O)COc1ccc2ccccc2c1,-0.4%
9,CC1(C(=O)NS(=O)(=O)c2cccc(F)c2)CCN1C(=O)Cc1cc(F)ccc1F (stereo unspecified),0.9%
10,CCOC(=O)C1(Cc2cccc(OC)c2)CCCN(S(=O)(=O)c2cccnc2)C1 (stereo unspecified),1.2%
11,C[C@H](NC(=O)C1CC(=O)N(c2ccc3c(c2)OCCO3)C1)C(=O)N1CCC(C(=O)O)CC1 (stereo partly specified),-0.4%
12,COC(=O)C1=C(C)N(C)C(C)=C(C(=O)OC)C1c1cccc(Br)c1,19.8% (active)
13,Cc1cc(=O)n2nc(N3CCCC(C(=O)NCCC4=CCCCC4)C3)sc2n1 (stereo unspecified),1.7%
14,CN1CCN(C(=O)c2cnn(-c3ccccc3)c2NC(=O)c2ccc([N+](=O)[O-])cc2)CC1,0.5%
15,CCN(CC(=O)Nc1ccc(Cl)c(S(=O)(=O)N(C)C)c1)Cc1nc2ccccc2c(=O)[nH]1,-0.1%
16,CC(C)CN(CC(C)C)CC(O)CN(c1ccccc1)S(=O)(=O)c1ccccc1[N+](=O)[O-] (stereo unspecified),-0.3%

row,Compound,survival enhancement
1,O=C(OCCN1C(=O)c2ccccc2C1=O)[C@@H]1CC(O)CN1S(=O)(=O)c1ccccc1[N+](=O)[O-] (stereo partly specified),-1.2%
2,Cc1cc2cc3c(cc2nc1SCC(=O)Nc1c(C)cccc1C)CCC3,-1.9%
3,CC(=O)c1cnn(-c2cc(Oc3ccc(F)cc3)ncn2)c1C,2.8%
4,COc1ccc(OC)c(CCNC(=O)CCn2ccc3cc(S(=O)(=O)N4CCCC4)ccc32)c1,-0.3%
5,Cc1ccc(Nc2c(O)nc[nH]c2=O)cc1C,0.4%
6,CC1(C)CC(N(Cc2ccccc2)C(=O)Cc2ccccc2)CCO1 (stereo unspecified),-0.5%
7,COC(=O)CCSc1nccn1Cc1ccccc1,0.7%
8,CCCCNC(=O)CCn1nc(-c2ccc(Cl)cc2)ccc1=O,0%
9,N#C/C(=C(\O)C(F)(F)F)c1nnc2n1CCCCC2,2%
10,CCNC(=O)c1c(O)c2cccc3c2n(c1=O)CC3,8.3%
11,COc1ccc(-c2ccc(CNCCCN3CCOCC3)o2)cc1Cl,-1.8%
12,O=C(CN1C(=O)c2cccnc2Oc2ccc(Cl)cc21)Nc1ccc(F)cc1,-2%
13,COc1ccc(NC(=O)CC2C(=O)NC3CCCCC3N2C(=O)c2ccc(F)cc2)cc1 (stereo unspecified),-0.2%
14,OC[C@@H]1CN(Cc2ccc(Cl)cc2)C[C@H](n2cnc3c(NCc4ccncc4)ncnc32)O1,0.8%
15,COC(=O)c1ccc2nc(C3CCCCC3)c(Cc3cccc(F)c3)n2c1,-0.3%
